This is one part of a sample in which hits are shown more often than they occur.
Pf Dd2 growth: qHTS Primary assay for Inhibitors of Plasmodium falciparum Dd2 growth in vitro; P. falciparum Dd2 growth, SYBR Green, 72 h; Potency, µM (top dose mostly 28.9 µM), actives largely listed as inhibitors; 120,000 tested, 4.3% active; AID 1347417, 2020; active = well fitted inhibition curve with a large enough effect; also: nearly all actives have a fitted effect of over 65% in size
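Readout: SYBR Green fluorescence, 485 nm excitation, 535 nm emission, after ~16 h lysis at 37C. Before that, Dd2-infected red cells (2.5% hematocrit) grew 72 h with compound, 29 uM top final concentration.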
Numbers stand for hits; – = inactive; ! = not active in a repeat; [ ] = dose if it differs, or a comment.

SMILES	Pf Dd2 growth
CN1C[C@H](NC2CCC2)CCC[C@@H](C(=O)NC2CC2)CC1=O	–
Cn1c([C@H]2CCN(C(=O)COc3ccccc3)C2)nc2ccccc21	–
CCCCN(CC)C(=O)C1CCC(CNS(=O)(=O)c2cccc3nsnc23)CC1 (stereo not given)	2.8µM
Cc1noc(C)c1CC(=O)N1CCC2(CC1)CC(N(Cc1ccccc1)C1CC1)CCO2 (stereo not given)	–
CCOc1ccccc1CNCCSc1nnnn1C	–
O=S(=O)(Cc1ccccc1)N1CCC2(CC1)CC(OCC1CC1)CCO2 (stereo not given)	–
CC(C)(C)c1cnc([C@@H]2COCCN2Cc2ccc(Cl)cc2)[nH]1	4µM
CCc1ccc(NC(=O)C(=O)NCC(c2cccnc2)N2CCN(C)CC2)cc1 (stereo not given)	–
Cc1cnc(=O)[nH]c1SCC(=O)Nc1nc2ccccc2s1	–
Cc1ccc(C)c(CN2C(=O)c3ccccc3S(=O)(=O)c3ccc(C(=O)NCc4ccccc4)cc32)c1	7.08µM
COc1ccc(-c2ccccc2NC(=O)C2CCCN(Cc3cnc(SC)nc3)C2)cc1 (stereo not given)	–
CN1c2cc(C(=O)Nc3ccc(Br)cc3)ccc2C(=O)N2CCCCCC21 (stereo not given)	–
CCCOCc1cc(CN2CCN(c3ccccc3OC)CC2)c(O)c2ncccc12	2.8µM
O=C(C[C@@H]1C[C@H]2O[C@H](CNCc3cnccc3Cl)[C@@H](O)[C@H]2O1)N1CCOCC1	–
COc1ccc(Cn2c(C(=O)O)c(CNC3CCCC3)c3ccc(C)cc32)cc1	–
COc1ccc(-n2nc(C(=O)NCCCOC(C)C)c3c4ccccc4n(C)c3c2=O)cc1	–
O=C(c1ccccc1Cl)N1CCC(N2CCCCCC2=O)CC1	–
CS(=O)(=O)N1C[C@H]2CCN(Cc3c(F)cccc3Cl)C[C@H]21	–
COc1cccc(CC(=O)N2CCC([C@@H]3CNC[C@H]3CO)CC2)c1	–
COc1ccc2[nH]c3c(c2c1)CCNC31CCN(C(=O)C2CC=CC2)CC1	–
COc1ccc(C2=C(C(C)=O)Sc3nnc(-c4ccc(C)cc4)n3N2C(C)=O)cc1OC	2.5µM
O=C(Nc1ccc([C@@H](O)[C@H]2COCC(=O)N2Cc2ccccn2)cc1)C1CCCC1	–
COc1ccc(C(=O)NC(C(=O)N2CCCC2)C2CCN(C(=O)c3ccccc3)CC2)cc1 (stereo not given)	–
CCCOc1ccc(CN2C[C@@H](CO)[C@H](C(=O)N(C)C)C2)cc1	–
CCOc1cccc(CNC(=O)CC2CCOCC2)c1	–
SMILES	Pf Dd2 growth
N#Cc1ccc(C(=O)NCc2nnc3ccc(-c4ccc(F)cc4)nn23)cc1	–
Oc1ccccc1-c1nc2cnccn2c1Nc1ccc(Cl)cc1	2.51µM
O=C(Nc1ccc(-c2nnc3n2CCCC3)cc1)c1ccc2ccccc2n1	1µM
CC(=O)N1CCCc2cc(S(=O)(=O)N3CCC(C(=O)Nc4c(C)cccc4C)CC3)ccc21	–
CNC(=O)[C@@H]1CN(C(=O)CCc2ccccc2OC)C[C@H]1COC	–
CC1=C(C(=O)Nc2ccc(C)cc2C)C(c2cccn2C)n2ncnc2N1 (stereo not given)	–
Cc1ccc(C(=O)N2CCC3(CC2)NC(=O)N(Cc2ccccc2)C3=O)cc1F	–
COc1ccc(-c2nn(-c3ccccc3)cc2CN2CCC(C#N)CC2)c(F)c1	11.2µM
COCCNC(=O)C[C@@H]1C[C@H]2O[C@H](CNC3CCC3)[C@@H](O)[C@H]2O1	–
Cc1ccccc1Cn1c(SCc2ccc(C(=O)N3CCCCC3)cc2)nc2ccncc21	7.9µM
CC(=O)N1CC(CO)C2(CCN(C(=O)c3cccc(Br)c3)CC2)C1 (stereo not given)	–
Cc1nc(CN2CCOC3(CCN([S+](=O)([O-])c4ccccc4C)CC3)C2=O)cs1	–
O=C(Cc1ccccc1)N1CCC(c2noc(-c3cnccn3)n2)C1 (stereo not given)	–[5.79 µM]
CC(C)[C@@H]1CN(C(=O)c2ccc(=O)n(C)n2)C[C@H]1NS(=O)(=O)N(C)C	–
c1c[nH]c(-c2nc3ccncc3[nH]2)c1	22.4µM!
Cc1ccc(/C=C/c2nc3ccccc3[nH]2)cc1	10µM
CC(C)CN1C(=O)c2ccccc2C(C(=O)NC(C)C)C12CCCC2 (stereo not given)	–
COc1ccc(N2Cc3c(ncnc3N3CCCN(C(C)=O)CC3)N(C)CC2=O)cc1	–
CC(=O)N1CCC(N2CCN3C(=O)N(Cc4ccccn4)C[C@H]3C2)CC1	–
COc1ccc(CCNC(=O)CN2CC3CC(C2)[C@H]2CCCC(=O)N2C3)cc1OC (stereo not given in full)	–
CN(Cc1cccnc1)c1nc2c(c(=O)[nH]1)CCN(Cc1ccc(Cl)c(F)c1)CC2	–[5.79 µM]
O=C(CCc1c[nH]c2ccccc12)N1CCC2(CCCCO2)CC1	–
O=c1c2oc3ccccc3c2n(Cc2cccc(Cl)c2)c(=O)n1Cc1ccc2c(c1)OCO2	10µM
O=S(=O)(c1ccc2nc(Nc3ccc(F)cc3)ccc2c1)N1CCCC1	–
Cc1noc(C)c1-c1cc(-c2ccccc2O)cn2cncc12	14µM
SMILES	Pf Dd2 growth
CCNC(=O)N1CC[C@@H](CC(=O)O)[C@@H](CC2=NCCc3ccc(C(C)(C)C)cc32)C1	–
COc1ccc([S+](=O)([O-])N2CCC3(CC2)OCCN(CC2CC2)C3=O)cc1	–
CC(C)CC1=NC2(CCN(C(=O)c3ccoc3)CC2)C(=O)N1	–
Cc1cc(N2CCCCC2)nc2ccc(NC(=O)CCC(=O)N3CCN(c4ccccc4)CC3)cc12	–
COc1ccccc1Nc1nn2c(=O)c3ccc(C(=O)NC(C)c4ccccc4)cc3nc2s1 (stereo not given)	–
COc1ccccc1NC(=O)CSc1nnc(-c2cccc(Cl)c2)o1	–
CC(=O)N1CCCC2(C1)CN(C)c1ccc(C(=O)NCCc3ccccc3)cc12 (stereo not given)	–
CN(C)c1nc2c(c(=O)[nH]1)CCN(Cc1ccc(F)cc1F)CC2	–[5.79 µM]
CC1=C(C(=O)Nc2ccc(C)cc2C)C(c2ccc([N+](=O)[O-])cc2)n2ncc(C(=O)Nc3ccc(F)cc3)c2N1 (stereo not given)	1µM
COCC(=O)N1CCC2(C1)C(=O)N(CCc1ccccc1)c1ccccc12 (stereo not given)	–
COc1cccc(C(=O)NC2CCCN(c3cc(-c4ccccc4)[nH]n3)C2)c1OC (stereo not given)	–
CN1CC(=O)N(C2CCNCC2)Cc2c1ncnc2N1CCCC(O)C1 (stereo not given)	–
COc1ccc(N2CCN(C(=O)c3cn(C)c4ccc(S(=O)(=O)N(C)C5CCCCC5)cc4c3=O)CC2)cc1	11µM
O=C(c1ccncc1)N1CCCC1c1nc(CCOCC2CCCC2)no1 (stereo not given)	–
Cn1ncc(N2CCC(CNC(=O)c3cccc(-c4ncc[nH]4)c3)C2)cc1=O (stereo not given)	–
N#Cc1ccc(S(=O)(=O)N2CCC[C@H]2C(=O)N2CCCCCCNC(=O)CC2)cc1	–
O=C1NCCOCCN(C(=O)c2ccncc2)[C@H]2CCC[C@@H]12	–
COc1ccc(NC(=O)NC[C@H]2COCc3nc4ccccc4n32)cc1	–
O=C(Nc1ccc(F)cc1)N[C@H]1[C@H](O)[C@@H](N2CCC(Cc3ccccc3)CC2)[C@@H]2OC[C@H]1O2	–
COc1cccc(NC(=O)N2CCCC3(C2)Nc2cccnc2NC3=NC2CCCC2)c1 (stereo not given)	–[5.79 µM]
CCC(CC)C(=O)N[C@H]1CCN2C(=O)c3cc(-c4cccs4)ccc3NC(=O)[C@@H]2C1	–
Cc1ccc(NC(=O)c2ccc3c(=O)n4nc(Nc5ccccc5C)sc4nc3c2)cc1C	–
